Source: PubChem (several laboratories)
Compounds with a hit are over-represented: about 2.8% of the library has one in this group of screens.
HSP90 refold inh = HSP90 refolding inhibition in rabbit reticulocyte lysate; luciferase refolding luminescence, 3 h; inhibition, % at 5.6 µM; 0.91% of 290,000 active;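 active = inhibition above the screen-wide mean plus 3 SD, computed separately per campaign, cut at about 16% in these data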;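 also: 0% = DMSO wells and 100% = 60 µM geldanamycin wells; inhibitors lower the luminescence because luciferase stays unfolded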
SENP7 block = blocks the human protease SENP7; 1.5% of 330,000 active; inhibition, % at 5 µM; recombinant SENP7, Z-RLRGG-aminoluciferin luminescence, 40 min;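 active = inhibition above about 50% at the single test dose, limit read from the data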;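 also: plate controls were DMSO with enzyme for no effect and no enzyme buffer wells for full effect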
Target sequence (Q9BQF6 706-1050 limits assumed): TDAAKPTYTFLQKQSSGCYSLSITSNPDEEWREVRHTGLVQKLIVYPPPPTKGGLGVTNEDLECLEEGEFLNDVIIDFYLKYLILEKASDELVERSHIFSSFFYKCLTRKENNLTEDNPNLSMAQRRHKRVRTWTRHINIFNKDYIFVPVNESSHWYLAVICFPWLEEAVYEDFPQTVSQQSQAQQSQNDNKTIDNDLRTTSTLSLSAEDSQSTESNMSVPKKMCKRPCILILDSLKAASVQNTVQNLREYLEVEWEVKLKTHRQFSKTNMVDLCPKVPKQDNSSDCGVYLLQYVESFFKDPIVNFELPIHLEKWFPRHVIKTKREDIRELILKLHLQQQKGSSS
SENP8 block-1 = blocks human SENP8 cleavage of Nedd8 substrate; 0.64% of 360,000 active; inhibition, % at 20 µM; recombinant SENP8, Nedd8 substrate fluorescence; Q96LD8; AID 602440; in the data active = inhibition mostly above about 40%, no sharp cut-off; inactive = mostly below about 27%
Target sequence (Q96LD8 whole entry, looked up): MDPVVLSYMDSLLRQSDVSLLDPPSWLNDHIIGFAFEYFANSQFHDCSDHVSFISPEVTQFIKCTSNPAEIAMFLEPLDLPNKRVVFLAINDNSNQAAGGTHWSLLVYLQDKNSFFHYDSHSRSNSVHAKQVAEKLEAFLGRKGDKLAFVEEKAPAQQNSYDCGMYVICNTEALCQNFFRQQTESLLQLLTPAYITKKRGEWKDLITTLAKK
SENP8 block-2 = SENP8 protease inhibition | Q96LD8 | purified SENP8, Z-RLRGG-aminoluciferin cleavage, luminescence | inhibition, % at 10 µM | 1.2% of 330,000 active; in the data active = inhibition above about 50%
SENP6 block = inhibitors of human SENP6 protease. Q9GZR1. Recombinant SENP6 catalytic domain, aminoluciferin luminescence. inhibition, % at 10 µM. 1.8% of 330,000 active. AID 2599;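 active = inhibition above about 50% at the single tested dose, limit read from the data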;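 also: plate controls were DMSO wells with enzyme for no effect and DMSO wells lacking enzyme for full effect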
* marks the source's active call; other numbers are inactive results; i = inactive; / = not tested or not shown.

SMILES | HSP90 refold inh | SENP7 block | SENP8 block-1 | SENP8 block-2 | SENP6 block
CCCCCc1ccc(-c2ccc(/C=C/C(N)=O)cc2)nc1 | 11 | -1 | -234 | -6 | 17
Cc1cccc(NC(=O)/C=C/c2ccc(Cl)cc2)n1 | 3 | 86* | -1 | 68* | 84*
O=C(CNC(=O)c1ccco1)NCC(=O)OCc1ccc(C(=O)Oc2ccc(Cl)cc2)cc1 | -9 | -1 | 14 | -4 | 2
Cc1cc(C)n2cc(COc3ccc4ccccc4c3)nc2n1 | 5 | 0 | -416 | -13 | -2
Cc1ccc(N=Nc2c(C)[nH]n(C(N)=S)c2=O)cc1 | -4 | 63* | 18 | 74* | 79*
Cc1cc2c(=Cc3ccc(N(C)C)cc3)c3ccccc3n2[n+]1C | / | / | 43* | / | /
COc1ccc2c(c1)CC/C2=N\OC(=O)c1ccccc1OC | -3 | 67* | 25 | 42 | 68*
O=C(CNC(=O)c1ccco1)NCC(=O)OCc1cccc(Cl)c1 | 0 | 15 | 3 | 4 | 13
COc1ccc(-c2cc(=O)c3cc(C)ccc3[nH]2)cc1 | 6 | 15 | -134 | 19 | 32
C[C@H]1COC(=O)CCCC/C=C\C[C@H](CC(=O)N(CCO)Cc2ccccc2)C(=O)N1 | / | 5 | 24 | -1 | -7
CC(Nc1ccccc1)c1cc(Cl)ccc1O (stereo unspecified) | 0 | 1 | 25 | -4 | -5
COc1cc(/C=C2/C(=O)NN(c3cccc(C)c3)C2=O)cc([N+](=O)[O-])c1O | -4 | 5 | 48* | 2 | 14
COC1=CC(=NCl)C=CC1=NCl | / | / | 76* | / | /
O=C(CSCc1cccc(Br)c1)N=Nc1c(O)[nH]c2ccccc12 | 1 | 6 | 14 | 0 | 8
CCOc1cc(CNc2ccc(O)cc2)cc(Br)c1OCc1ccccc1F | 1 | 16 | 41* | 4 | -11
N#CC(C#N)=NNc1ccc(S(=O)(=O)N2CCCCC2)cc1 | 5 | -1 | 47* | 3 | 17
Cc1c(NC(=O)CN(c2ccccc2)S(=O)(=O)c2ccc(F)cc2)c(=O)n(-c2ccccc2)n1C | 0 | 13 | 10 | -6 | 6
CN(c1ccc(C(=O)N2CCCCCC2)cc1)S(=O)(=O)c1ccccc1 | / | -6 | 6 | -5 | 13
COc1ccc(-c2cnn(-c3ccccc3)c2N)cc1OC | -4 | -4 | 28 | -12 | -14
Cc1ccc(/C=C2\CCC(C3CCCC3)C2=O)cc1 (stereo unspecified) | -5 | 75* | 7 | 40 | 89*
O=C(Nc1ccccc1N1CCCCC1)c1ccc(-c2cccc(Cl)c2)o1 | -1 | 7 | -21 | 2 | 7
C[C@@H]1Cc2c(O)c(O)cc(O)c2C(=O)O1 | / | 1 | 44* | 3 | -2
CC(=O)c1ccc(NC(=S)Nc2cccc3cnccc23)cc1 | 11 | 61* | -318 | 92* | 87*
Cc1ccc(NC(=O)c2cc(S(=O)(=O)N3CCCC3)cn2C)cc1C | -3 | 0 | 8 | -7 | -16
COc1cccc(/C=C2\CCc3ccccc3C2=O)c1 | 8 | 94* | 32 | 95* | 99*
SMILES | HSP90 refold inh | SENP7 block | SENP8 block-1 | SENP8 block-2 | SENP6 block
N#C/C(=N\Nc1ccc(S(=O)(=O)N2CCc3ccccc32)cc1)C(N)=S | 3 | -6 | 41* | -7 | -20
CSCCC(NS(=O)(=O)c1cccs1)C(=O)NCc1ccccc1 (stereo unspecified) | -3 | 12 | 5 | 2 | -6
O=C1C=C(O)c2c(O)cc(O)c(O)c2C1=O | / | 4 | 47* | 5 | 4
CCOC(=O)C(=O)Nc1ccc(OCc2ccccc2)cc1 | 0 | 14 | 11 | -21 | -66
CCOc1ccc(NC(=O)Nc2ccccc2SC)cc1 | -1 | 99* | 2 | 95* | 98*
N#C/C(=N/Nc1ccccc1[N+](=O)[O-])C(N)=S | 13 | 12 | 45* | -11 | -13
CCOc1ccc(CNn2cnnc2)cc1 | -1 | 1 | 24 | -2 | -11
CC(CC(=O)Nc1ncc([N+](=O)[O-])s1)c1ccccc1 (stereo unspecified) | -2 | 1 | 12 | -2 | -2
O=C(Cc1ccccc1Cl)NC1(O)C(=O)c2ccccc2C1=O | 4 | 4 | 67* | 12 | 38
Cc1cc(NCc2ccccc2)n2ncc(-c3ccccc3)c2n1 | 2 | 9 | -270 | 1 | -1
CCOC(=O)Nc1cc(C)c(Cl)cc1OC | -2 | -13 | 14 | 1 | -16
Cc1ccc(NC(=O)CN(C2=NC3CS(=O)(=O)CC3S2)c2ccccc2)cc1 (stereo unspecified) | / | / | 6 | / | /
COc1ccc(-c2noc(Cc3ccccc3OC)n2)cc1 | 1 | 0 | 20 | -14 | -3
Cc1nc2c(-c3ccc(F)cc3)c(C)nn2c(C)c1CCC(=O)Nc1ccccc1 | -8 | 6 | -20 | 3 | 61*
Oc1ccc(O)c(C=NNC(=S)NC2CC3CC2C2C=CCC32)c1 (stereo unspecified) | / | / | -65 | / | /
O=C(O)c1ccc(N=N/C(=N\Nc2ccc(C(=O)O)cc2)c2ccccc2)cc1 | / | -4 | 45* | 10 | 22
CC(/C=C(\NC(=O)c1ccccc1)C(=O)N=Nc1c(O)[nH]c2ccc(C)cc12)=C\c1ccccc1 | 0 | 3 | 51* | -1 | -8
Cc1ccc(C(=O)N2CCc3ccccc32)cc1 | 0 | 0 | 12 | 0 | 11
Fc1ccc(-c2nc3nc4ccccc4nc3n2Cc2ccco2)cc1 | 17* | -2 | i | -9 | -2
Cc1ccc(NC(=O)COC(=O)CCc2nc3ccccc3c(=O)[nH]2)c(Br)c1 | -2 | -2 | 16 | 2 | 5
O=C(O)c1cccnc1C(=O)O | / | 1 | 41* | 2 | 2
Cc1c(N/N=C(\C#N)C(=O)c2ccccc2)c(=O)n(-c2ccccc2)n1C | -1 | / | 40* | / | /
Cc1nn(-c2ccccc2)c(C)c1/C=N/NC(=O)CSc1nnc(SCc2ccccc2Cl)s1 | -1 | 27 | 5 | 61* | 71*
COc1ccccc1NC(=O)COC(=O)/C=C/c1ccc2c(c1)OCO2 | 3 | -4 | -312 | -2 | 8
Cc1nc2ccc([N+](=O)[O-])cc2c(=O)n1Cc1ccc(Cl)cc1 | 2 | -7 | 10 | 10 | 4
CN(C)S(=O)(=O)c1cccc(NC(=S)N/N=C/c2ccc(O)c(O)c2O)c1 | -1 | / | 43* | / | /
COc1cc(/C=C2\SC(=O)N(c3ccc(Cl)cc3)C2=O)cc([N+](=O)[O-])c1O | 66* | / | 38 | / | /
CN(CCCn1ccc(NC(=O)OCc2ccccc2)nc1=O)CCc1ccccn1 | / | / | 6 | / | /
COc1cc(S(=O)(=O)Nc2ccc(C)cc2)ccc1N=Cc1c(C)[nH]n(-c2ccccc2)c1=O | 3 | 6 | 46* | -7 | 4
COC(=O)C1=CN(c2ccc3c(c2)OCO3)C(N)=C(C#N)C1c1ccccc1 (stereo unspecified) | / | / | -56 | / | /
